An excerpt weighted towards active compounds, which were near 1.5% of everything screened.
N-glyco inh: increase of ERlucT glycosylation luciferase signal, primary screen, N-linked glycosylation inhibitor project, D54 ERlucT cells, luminescence, set 2; 360,000 tested, 0.23% active; reporter increase, % at 12.5 µM; D54 ERlucT glycosylation luciferase reporter, 24 h; percent of 100 nM tunicamycin response; AID 588692, 2011;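 active = mean luciferase reporter signal, scaled so untreated is 0 and the glycosylation-blocking control 100, at or above a set limit in every replicate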;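 also: luciferase carries N-glycosylation sites so blocking glycosylation raises the light; 0% = median of neutral control wells and 100% = median of 100 nM tunicamycin wells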
dFosB act: activators of delta FosB homodimer, primary screen, biochemical, fluorescence polarization, TAMRA-CDK5 oligo, single point | Protein FosB (Mus musculus), P13346 | purified delta FosB; percent of positive-control signal above neutral wells | activation, % at 25 µM | 340,000 tested, 0.99% active;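 active = mean activation above about 17%, with every replicate also reaching it, limit read from the data, passing the limit was not always enough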
Target sequence (P13346 whole entry, looked up): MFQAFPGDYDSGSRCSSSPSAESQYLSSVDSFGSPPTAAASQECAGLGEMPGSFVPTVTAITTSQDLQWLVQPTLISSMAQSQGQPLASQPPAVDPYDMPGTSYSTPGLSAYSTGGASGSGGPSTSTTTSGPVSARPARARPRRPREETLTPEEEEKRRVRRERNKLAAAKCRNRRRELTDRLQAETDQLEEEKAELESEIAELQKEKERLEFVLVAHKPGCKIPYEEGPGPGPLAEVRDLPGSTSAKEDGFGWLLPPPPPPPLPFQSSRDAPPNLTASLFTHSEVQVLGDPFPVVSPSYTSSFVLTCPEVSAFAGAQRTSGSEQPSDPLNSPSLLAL
RAD54 inh: inhibitors of human RAD54 branch migration, primary screen, biochemical, fluorescence, single point; DNA repair and recombination protein RAD54-like (Homo sapiens), Q92698; RAD54 Holliday junction branch migration, FAM/BHQ fluorescence; inhibition, % at 10.4 µM; 360,000 tested, 0.14% active; AID 602329, 2012;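 active = mean normalized replicate activity at least 40 and at least half of replicates scoring 40 or more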;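 also: 0% = median of neutral control wells and 100% = median of positive control wells; inhibitors cause a drop in the FAM fluorescence signal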
RAD52 inh: RAD52 DNA annealing inhibitors, primary screen, biochemical, FRET, single point, set 2. AID 651710, 2012. inhibition, % at 18.7 µM. 360,000 tested, 0.46% active. DNA repair protein RAD52 homolog (Homo sapiens), P43351. recombinant RAD52 DNA annealing, FRET fluorescence;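 active = every replicate showing at least 50% inhibition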
PvdQ inh: P. aeruginosa PvdQ acylase inhibitors, primary screen, biochemical, fluorescence, plate reader and imaging, single point; PvdQ acylase [Pseudomonas aeruginosa LESB58]; purified PvdQ acylase; inhibition, % at 10 µM; 340,000 tested, 0.063% active; AID 488965, 2010; in the data active = inhibition above about 30%, passing the limit was not always enough;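 also: 0% = vehicle neutral wells and 100% = reference inhibitor wells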
CFTR F508del cor: F508del CFTR correction, initial screen, CFBE line, single point | 350,000 tested, 0.36% active | CFBE cells, YFP halide quenching; stimulated with forskolin plus potentiator P3; % fluorescence drop versus neutral controls | AID 720511, 2013 | activity (quench increase), % at 7.58 µM;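 active = mean added fluorescence quench of at least 8% versus neutral control, with both replicates also reaching 8%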;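 also: cells transiently co-express mutant CFTR-F508del with the halide-sensitive YFP; corrector assay measuring rescue of mutant channel to the surface after 24 h compound exposure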
* marks the source's active call; other numbers are inactive results; i = inactive; ? = inconclusive; . = no result shown; ! = repeats disagree.

SMILES	N-glyco inh	dFosB act	RAD54 inh	RAD52 inh	PvdQ inh	CFTR F508del cor
CCCNC(=O)C[C@H]1C[C@@H]2c3cc(N(C)C)ccc3O[C@@H]2[C@@H](CO)O1	.	.	-22	-123	.	1
Cc1ccc(C2(C)NC(=O)N(CC(=O)Nc3nc(-c4ccccn4)cs3)C2=O)cc1 (stereo unspecified)	1	-19	-11	-36	-10	10.0*
CC(SCC(=O)Nc1ccccc1)c1nc2ccccc2c(=O)[nH]1 (stereo unspecified)	.	-6	12	-18	-9	-1
O=C(C[C@@H]1CC[C@@H](NS(=O)(=O)c2ccc(F)cc2)[C@H](CO)O1)NC1CCC1	.	.	-3	10	.	2
COc1cc(/C=C(\C#N)c2nc3ccccc3[nH]2)cc(OC)c1O	8	-33	.	-444	-10	10*
CC(C)NC(=O)N1C[C@@H]2[C@H](c3ccccc31)[C@H](CO)N2Cc1ccccc1	.	.	0	0	.	2
Cc1ccc(/C=N/NC(=O)c2nnn(-c3nonc3N)c2CN(C)C2CCCCC2)cc1	0	5	0	-3	0	-2
COc1ccccc1CNC(=O)Cn1cnnn1	0	2	-3	5	-10	12*
O=C(c1cccc([N+](=O)[O-])c1)N1CC2C3C=CC(C3)C2C1 (stereo unspecified)	0	-15	7	-4	43*	3
CC(=O)Nc1cccc(NC(=O)CSc2ncc(C(=O)Nc3ccccc3)c(=O)n2C)c1	13	-2	.	-4	-6	3
O=C(CN1CCOCC1)N[C@@H]1CC[C@H](CCNC(=O)Nc2cc(F)ccc2F)O[C@@H]1CO	.	.	-8	0	.	1
COc1ccc(Nc2nc(-c3cccs3)cs2)c(OC)c1	-6	-4	-2	.	-13	.
CC1=C2[C@@H](c3ccccc3)OB(O)C[C@@H]2n2c(=O)n(-c3ccccc3)c(=O)n2C1	.	.	-9	10	.	-2
CC(C)NC(=O)N1[C@@H](C#N)[C@H](c2ccc(C#CC3CCCC3)cc2)[C@@H]1CO	.	.	-3	-4	.	6
Cc1ccc(S(=O)(=O)N(C)C[C@@H]2Oc3c(cccc3N(C)C)C(=O)N([C@H](C)CO)C[C@@H]2C)cc1	.	.	4	-14	.	1
C[C@H]1CN([C@@H](C)CO)C(=O)c2cc(NC(=O)Nc3cccc4ccccc34)ccc2O[C@@H]1CN(C)S(=O)(=O)c1cn(C)cn1	.	.	0	9	.	2
O=C(Nc1cccc(F)c1)c1cc(S(=O)(=O)N2CCOCC2)ccc1N1CCCC1	28*	-10	-11	.	0	.
C[C@@H]1CN([C@H](C)CO)C(=O)c2cc(NC(=O)c3ccccc3)ccc2O[C@@H](C)CCCCO[C@H]1CN(C)Cc1ccc2c(c1)OCO2	.	.	14	17	.	1
CCOC(=O)c1[nH]c(C)c(C(=O)Nc2cc(OC)ccc2OC)c1C	35*	-11	12	.	4	.
COCCN(C(=O)CCC(=O)Nc1cc(C)on1)C(C(=O)NC1CCCC1)c1ccccc1C (stereo unspecified)	-1	-2	.	-5	-7	0
C[C@H](CO)N1C[C@H](C)[C@@H](CN(C)C(=O)Nc2ccc(N3CCN(C)CC3)cc2)OCc2cnnn2CCCC1=O	1	.	-13	55*!	.	-2
CCOC(=O)c1cc2[nH]c3ccccc3c2[n+](-c2ccc([N+](=O)[O-])cc2)c1N	46*	11	.	.	-26	.
COc1ccc(C(=O)C=Cc2ccc(OCc3ccccc3)c(OC)c2)cc1OC	51*	.	-4	-27	.	-3
CCCNC(=O)N(C)C[C@@H]1Oc2cc(-c3ccccc3F)ccc2S(=O)(=O)N([C@H](C)CO)C[C@@H]1C	.	.	11	-20	.	1
COc1ccc(NC(=O)c2cc(S(=O)(=O)N3CCOCC3)ccc2C)cc1S(=O)(=O)N1CCOCC1	1	-1	-1	-8	0	10*
SMILES	N-glyco inh	dFosB act	RAD54 inh	RAD52 inh	PvdQ inh	CFTR F508del cor
COc1cc(/C=C(\C#N)C(=O)NCCc2ccccc2)cc(OC)c1O	4	-4	.	-453	-5	3
Cc1nn(CC(=O)Nc2ccc3c(c2)nc2n3CCN(C3CCCCC3)C2)c(=O)c2ccccc12	-1	27*	-7	-23	3	-1
CN(C)C(=O)[C@@H]1[C@@H](CO)[C@@H]2Cn3c(ccc(C4=CCCCC4)c3=O)[C@H]1N2C	.	.	10	72*	.	-1
CCOC(=O)c1c(C)[nH]c(C(=O)OCC(=O)Nc2cc(Cl)ccc2OC)c1C	1	-1	-6	.	10	.
CCCc1c(C(=O)N/N=C(\C)c2ccccc2O)nnn1-c1nonc1N	-3	.	2	-19	.	-3
COc1cc(/C=C(\C#N)C(=O)c2c[nH]c3ccccc23)cc(OC)c1O	1	-18	-230	i	-8	17*
O=C(C[C@H]1C=C[C@H](NC(=O)c2ccncc2)[C@@H](CO)O1)Nc1ccccc1	.	.	.	-7	.	-1
COc1ccc(-c2csc(NC(=O)CSc3nnc(Nc4ccccc4C)s3)n2)cc1	-4	6	.	-11	-4	-5
Cc1nn(CC(C)C)c(Cl)c1C(=O)N(c1ccc(Cl)cc1F)S(C)(=O)=O	26*	2	9	-2	8	0
COc1cc2cc(/C=C/C(=O)c3ccco3)c(Cl)nc2cc1OC	49*	-25	-9	.	-10	.
COc1cc(OC)c(/C=N/NC(N)=S)cc1Br	3	14	.	-16	-4	.
Cc1ccc(NC(=O)c2c(C)noc2C)cc1S(=O)(=O)N1CCOCC1	-1	-1	-4	-20	-12	9.9*
COc1ccc(Nc2nc(-c3sc(C)nc3C)cs2)c(OC)c1	?	-14	8	2	21	16*
CC1CCC(NC(=O)CCNS(=O)(=O)c2ccccc2)CC1 (stereo unspecified)	0	-10	-2	5	-18	2
Cc1ccc(-n2cc(-c3ccccc3)c3c(N4CCOCC4)ncnc32)cc1	-3	-11	.	-3	4	8.2*

Assay outcomes as filed in PubChem.
